Compound activity deposited in PubChem by National Center for Advancing Translational Sciences (NCATS).
Nrf2 ARE act: qHTS of Nrf2 Activators. AREc32 ARE-luciferase reporter (MCF7-derived line), luminescence, 24 h. Potency, µM (titrated, usually from 46.1 µM), usual class: activators. 0.31% of 410,000 active; further: nearly all actives have a fitted effect of over 65% in size
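Quantitative high-throughput format: AREc32 reporter cells, 1000 per well, received compound by pin transfer and were incubated 24 hr at 37 deg C, 5% CO2, before Steady-Glo luminescence detection.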
Nrf2 inh: Nrf2 qHTS screen for inhibitors | A549 ARE-Fluc reporter, luciferase luminescence, 18-24 h | Potency, µM (series often up to 46 µM), hits mostly inhibitors | AID 504444, 2011 | 2.1% of 360,000 active; further: nearly all actives have a fitted effect of over 60% in size
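Nrf2 function is reported as luminescence of an ARE-controlled luciferase in A549 cells. Compounds were tested at several concentrations, and a CellTiter-Fluor read on the same wells flagged cytotoxicity.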
GRP78 ERSR act: qHTS for Inducers of the Endoplasmic Reticulum Stress Response (ERSR) in Human Glioma: qHTS | U87-MG GRP78 promoter luciferase reporter, 16 h | Potency, µM, most hits filed as activators | 0.02% of 420,000 active | AID 602332, 2012; further: series mostly up to about 76 µM; nearly all actives have a fitted effect of over 35% in size
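ERSR induction read as luciferase luminescence (Bright-Glo, 10 min at room temperature) in stably transfected human U87-MG glioma cells exposed to compounds for 16 h, using GRP78 as sensor.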
miR-21 reporter: qHTS Assay for Modulators of miRNAs and/orActivators of miR-21 | AID 2288, 2010 | Potency, µM (highest dose often 38.3 µM), actives largely listed as activators | HeLa miR-21 FLuc reporter, luciferase, 48 h | 340,000 tested, under 10 active;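 further: miR-21 action dims this reporter so a rising signal means less miR-21 action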
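HeLa cells stably expressing CMV-driven firefly luciferase with a downstream miR-21 binding sequence, endogenously expressing miR-21, were treated with titrations (up to about 40uM final) for 48 hours at 37 degree Celsius. Luciferase luminescence was read after lysis.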
A549 tox: Nrf2 qHTS screen for inhibitors: counterscreen for cytotoxicity. A549 ARE-Fluc cells, CellTiter-Fluor viability, 18-24 h. Potency, µM (titrated, usually from 46 µM), most hits filed as inhibitors. 0.16% of 390,000 active. AID 504648, 2011
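A549 ARE_Fluc cells in 5% FBS OPTI-MEM were exposed to compounds in concentration-response for 18-24 h at 37 deg C. Viability was read by CellTiter-Fluor fluorescence (Ex 405/Em 525) after 30 min, before the luciferase read.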
Mito fusion yeast: qHTS Assay for Small Molecule Inhibitors of Mitochondrial Division or Activators of Mitochondrial Fusion; S. cerevisiae fusion-defective mutant growth rescue, CellTiterGlo 48 h; AID 485298, 2010; 0.23% of 320,000 active; Potency, µM (highest dose often 46.1 µM), most hits filed as activators; further: nearly all actives have a fitted effect of over 45% in size
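Temperature-sensitive fusion-defective S. cerevisiae (e.g. fzo1-1, mgm1-5) were grown with compound in YPEG medium (3% ethanol, 3% glycerol) for 48 hours at 37C. Growth rescue was measured as viability by CellTiterGlo luminescence after 10 minutes at ambient.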
Numbers stand for hits; n = inactive; u = inconclusive; x = not tested or not shown; ! = a repeat was not active; [ ] = another dose, or the depositor's remark. Hits are enriched below; roughly 2.3% of the tested compounds scored in any of these assays. The call rests on the fitted dose curve; in most records, active means well fitted curve in the direction sought with a large enough effect; inconclusive means small, poorly fitted or top-dose-only effect, or another doubt; inactive means no such curve, though single readings can be large; an effect the other way counts as inactive or inconclusive.

SMILES	Nrf2 ARE act	Nrf2 inh	GRP78 ERSR act	miR-21 reporter	A549 tox	Mito fusion yeast
Oc1cccc(-c2nc3c4c(ncn3n2)-c2ccccc2CC42CCCC2)c1	n	23µM	n	u	u	n
CCOC(=O)C1CCN(C(=O)c2ccc(OCC(=O)Nc3cccc(C(F)(F)F)c3)c(OC)c2)CC1	n	15µM	n	x	n	n
CCN(CC)CC#CCC(O)(c1ccccc1)C1CCCCC1 (configuration not stated)	n	n	n	n	n	n
Cc1ccc(C(=O)OCC(=O)N2C(C)CCCC2C)s1 (configuration not stated)	n	u	n	x	n	n
O=C(COc1ccc(C(=S)N2CCCC2)cc1)Nc1ccccc1C(F)(F)F	n	23µM	n	n	u	n
COc1ccc(N2CCN(C(=O)c3ccc(N(C)S(=O)(=O)c4ccc(OC)cc4)cc3)CC2)cc1	n	25.9µM	n	n	n	n
O=C(/C=C/c1ccccc1)c1cc(Br)ccc(=O)c1O	u	18µM	n	u	u	n
COc1cccc(NC(=O)COc2ccc(C(=S)N3CCN(C)CC3)cc2OC)c1	n	13µM	n	n	n	n
CC(C)Cc1nnc(NC(=O)CN2C(=O)c3ccccc3C2=O)s1	n	n	n	n	n	n
COc1ccc2[nH]c(=O)c(CN(CCc3ccccc3)C(C)=O)cc2c1	n	n	n	n	n	n
O=C(NC(=S)Nc1ccc(Cl)cn1)c1cccs1	6.3µM	u	n	n	n	n
CCn1nc(C(=O)Nc2nc(-c3ccccn3)cs2)c2ccccc2c1=O	n	u	n	x	n	n
COc1ccc(-n2c(/C=C(\C)O)nc(=O)c3c(C)cc(C)nc32)cc1	n	n	n	n	n	20µM
COc1c(C(=O)Nc2nnc(C3CC3)s2)csc1Cl	8.9µM	u	n	n	n	n
CCOC(=O)N1CCN(C(=O)c2ccc(N(C)S(=O)(=O)c3ccc(C)cc3)cc2)CC1	n	23.1µM	n	n	n	n
COC(=O)c1cc(=O)n(Cc2cccs2)c(=Nc2ccc(F)cc2)s1	n	n	u	n	n	n
COc1cc(N=c2ssnc2Cl)c(OC)cc1Cl	n	23.1µM!	u	n	u	n
Fc1nc(F)c(F)c(NCCCNc2c(F)c(F)nc(F)c2F)c1F	n	u	n	u	u	n
CCNC(=S)N/N=C/c1ccc(C#N)cc1	n	u	n	n	n	n
O=C(CCNC(=O)c1ccc(Br)cc1)Nc1ncccc1O	n	n	n	x	n	x
CCCCCC(=O)Nc1cccc(C2=NOC3(C2)C[C@@H](C(N)=O)N(C(=O)CC(c2ccccc2)c2ccccc2)C3)c1 (some centres not stated)	n	21µM	n	u	u	n
O=C(CN1C(=O)NC2(CCCCC2)C1=O)Nc1ccc(Cl)c(S(=O)(=O)N2CCOCC2)c1	n	23.1µM	n	x	n	n
O=C(COc1ccccc1[N+](=O)[O-])N1CCN(C(=O)c2ccco2)CC1	n	n	n	n	n	n
CC1=C(C(=O)OC2CCCCCCC2)C(c2cccc(O)c2)NC(=O)N1 (configuration not stated)	n	26µM	n	n	n	n
CC(C)(C)c1ccc2c(c1)OC(C(=O)N/N=C\c1ccc(-c3cccc(C(=O)O)c3)o1)CO2 (configuration not stated)	n	n	n	n	n	n
SMILES	Nrf2 ARE act	Nrf2 inh	GRP78 ERSR act	miR-21 reporter	A549 tox	Mito fusion yeast
CC(C)CCn1c(-c2nonc2N)nc2ccccc21	n	u	n	n	n	n
Cc1ccccc1C(=NC(=O)c1ccccc1)c1ccccc1	n	x	n	n	n	n
CCNc1c([N+](=O)[O-])c(=O)n(CC)c2ccccc12	n	n	n	n	n	n
CC1CCN(c2nc(-c3ccccc3O)nc3ccccc23)CC1	n	n	n	n	n	n
CCC(C)Cn1c(C(C)C)nc2ccccc21 (configuration not stated)	n	n	n	n	n	n
Nc1nnc(SCC(=O)OCC(=O)c2ccccc2)s1	n	n	n	n	n	32µM
CC(C)COc1ccc(Nc2ncnc3ccc(Br)cc23)cc1	n	n	n	n	n	x
COc1ccc2oc(C(=O)OCC(=O)N3CCN(C(C)=O)CC3)c(C)c2c1	n	n	n	x	n	n
O=C(CC(=O)c1ccccc1)Nc1ccccc1C(F)(F)F	n	16µM	n	n	n	n
Cn1nc(C(F)(F)F)c(C#N)c1N1CCN(c2ccc(F)cc2)CC1	n	12µM	n	n	n	n
COc1ccc(N2CCN(C(=S)Nc3ccc(F)cc3)CC2)cc1	n	n	n	n	n	n
COc1ccccc1C(=O)NCCC(=O)Nc1ccc(S(=O)(=O)N2CC(C)CC(C)C2)cc1 (configuration not stated)	n	13µM	n	x	n	n
O=S(=O)(NCc1ccc2c(c1)OCO2)c1ccc2c(c1)oc1ccccc12	n	21µM	n	n	n	n
COc1ccc(-c2csc(NC(=O)c3ccccc3F)c2C(=O)O)cc1	n	13µM	n	n	n	n
Cc1ccccc1Cn1c(=O)n(CC2CCC(C(=O)N3CCC(C)CC3)CC2)c(=O)c2sccc21 (configuration not stated)	n	23µM	n	n	u	x
CC1=C(C(=O)OC2CCCCCC2)C(c2cccc(Cl)c2)CC(=O)N1 (configuration not stated)	n	16µM	n	n	n	x
COc1ccccc1/C=C/c1nc(S(=O)(=O)c2ccccc2)c(N2CCC(C(N)=O)CC2)o1	n	u	n	n	n	35µM
COc1cc(C(=S)N2CCN(C)CC2)ccc1OCC(=O)NCc1ccccc1	n	n	n	n	n	n
COc1ccc(/C=C/C(=O)N2CCN(c3ccccc3)CC2)cc1S(=O)(=O)N1CCOCC1	n	13µM	n	n	n	n
O=C(Nc1ccc(S(=O)(=O)Nc2ccccc2)cc1)C1COc2ccccc2O1 (configuration not stated)	n	18µM	n	u	n	n
CCOC(=O)c1sc(C)nc1C1CCN(C(=O)OCC)CC1	n	n	n	n	n	n
CC12CC(=O)C3C(CCC4=CC(=O)CCC43C)C1CC=C2CC(=O)O (configuration not stated)	n	n	n	x	n	x
Cc1ccc(-n2ncc(C(=O)NCc3ccc4c(c3)OCO4)c2C2CCN(C(=O)OC(C)(C)C)CC2)cc1C	n	18µM	n	u	n	x
